A selection: hits, their analogues and other compounds. The true share with any hit is near 1.4%.
HDAC3 inh – human HDAC3 inhibition; O15379; recombinant HDAC3, fluorogenic peptide/trypsin coupled, fluorescence; inhibition, % at 8.3 µM; 0.15% of 320,000 active; in the data active means inhibition above about 26%, passing the limit was not always enough; inconclusive means no clear call, values can overlap the other calls
Target sequence (O15379 whole entry, looked up): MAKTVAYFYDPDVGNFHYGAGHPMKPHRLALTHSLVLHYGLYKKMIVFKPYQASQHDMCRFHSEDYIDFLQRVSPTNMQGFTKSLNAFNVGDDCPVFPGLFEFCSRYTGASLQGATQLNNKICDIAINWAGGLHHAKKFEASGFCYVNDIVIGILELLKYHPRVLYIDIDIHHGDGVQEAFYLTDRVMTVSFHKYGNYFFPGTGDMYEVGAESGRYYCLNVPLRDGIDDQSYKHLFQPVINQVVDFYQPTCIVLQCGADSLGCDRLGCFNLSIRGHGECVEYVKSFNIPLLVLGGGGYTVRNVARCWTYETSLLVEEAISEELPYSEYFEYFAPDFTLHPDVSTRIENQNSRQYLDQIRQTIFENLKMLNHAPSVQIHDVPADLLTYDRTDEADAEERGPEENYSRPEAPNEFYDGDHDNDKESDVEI
APOBEC3A inh – blocks human APOBEC3A ssDNA deamination; P31941; inhibition, % at 20 µM; recombinant A3A, FAM/TAMRA ssDNA deamination fluorescence; 0.41% of 330,000 active;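 active means at least 40% inhibition at 20 µM here, with at most 30% in a related deaminase screen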
Target sequence (P31941 whole entry, looked up): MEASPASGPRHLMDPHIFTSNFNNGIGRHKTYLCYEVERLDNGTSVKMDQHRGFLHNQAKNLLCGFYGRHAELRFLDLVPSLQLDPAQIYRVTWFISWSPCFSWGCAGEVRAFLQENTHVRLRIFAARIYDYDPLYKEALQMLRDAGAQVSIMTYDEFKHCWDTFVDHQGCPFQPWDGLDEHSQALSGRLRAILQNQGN
LANA-H2B inh – blocks KSHV LANA binding to histone H2A/H2B; 0.6% of 320,000 active; AID 2629; cell-free LANA-H2A/H2B peptide, fluorescence polarization; Q9QR71; inhibition, % (test concentration not listed); in the data active means inhibition mostly above about 10%, no sharp cut-off; inactive means mostly below about 6.7%
APOBEC3G inh – inhibitors of human APOBEC3G DNA deaminase. Q9HC16. recombinant A3G, ssDNA deamination FAM/TAMRA fluorescence. inhibition, % at 20 µM. 0.28% of 330,000 active;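 active means inhibition of at least 40% at 20 µM, with no more than 30% in the related APOBEC3A deaminase screen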
Large screens that a line does not name were inactive.

CCNc1ccc2noc3c2c1C(=O)c1ccccc1-3	LANA-H2B inh 28.1
O=c1[nH]c2ccccc2nc1C(Nc1ccccc1)c1ccccc1 (stereo not given)	none
Cc1ccc(C2(C)NC(=O)N(CC(=O)N(Cc3ccccc3)C(C)(C)C)C2=O)cc1 (stereo not given)	LANA-H2B inh 17.4
CCCCc1c(O)nc(SCC(=O)c2ccccc2)[nH]c1=O	HDAC3 inh 45.6
COc1ccccc1CC(=O)N(Cc1ccccc1)c1ccc(C)cc1	LANA-H2B inh 22.0
Cc1cnc(C(=O)Nc2ccc(C)c(S(=O)(=O)N3CCCCCC3)c2)cn1	none (no result: HDAC3 inh, LANA-H2B inh)
COC(=O)c1ccc(CSc2nc3scc(-c4cccs4)c3c(=O)[nH]2)o1	HDAC3 inh 42.2
Cc1ccc(-n2nnnc2SCC(=O)NCC2(N3CCOCC3)CCCCC2)c(C)c1	none (no result: HDAC3 inh, LANA-H2B inh)
Cc1ccc(S(=O)(=O)N2CCOCC2)cc1C(=O)NCCc1ccc(Cl)cc1	none
O=C(CCl)NC1CCCc2ccccc21 (stereo not given)	none
C[C@]12CC[C@@H]3c4ccc(O)cc4C(=O)C[C@H]3[C@@H]1CC[C@@H]2O	LANA-H2B inh 3.5
COC(=O)c1ccc(C(=O)OC)c(NC(=O)C2CCCO2)c1 (stereo not given)	LANA-H2B inh 15.8
Cc1ccc(NC2=C([N+](=O)[O-])CS(=O)(=O)C2)cc1	LANA-H2B inh 27.9
C/C=C/C1=CC(=O)C[C@H](c2ccc3c(c2)OCO3)C1	none
CN1C(=O)C(O)(CC(=O)/C=C/c2ccco2)c2cc(Br)ccc21 (stereo not given)	none
Cc1ccc(C)c(N(CC(=O)N/N=C/c2ccc(-c3ccc([N+](=O)[O-])cc3)o2)S(=O)(=O)c2ccccc2)c1	none
COc1ccc(Nc2nc(C(=O)N3CCc4ccccc4C3)cs2)cc1	LANA-H2B inh 19.4
CN(C)c1ccc(NC2=C([N+](=O)[O-])CS(=O)(=O)C2)cc1	none
C=C(C)C(=O)OC1(C(F)(F)F)Oc2cc(C)ccc2NC1=O (stereo not given)	HDAC3 inh 29
Cc1nnc(SCC(=O)NC2CCCC2)n1C(C)C	none
CC(C)(C)C(=O)Nc1ccc(C(=O)N/N=C/c2ccccc2OC(=O)c2ccc(Cl)cc2)cc1	none
O=C(C[C@H]1C/C=C\C[C@@H](Cc2ccc(F)cc2)C(=O)OC[C@H]2CCCN2C1=O)NCCO	none
Cc1ccc(S(=O)(=O)N2CCCCC2)cc1C(=O)OC(C)C(=O)NC1CCCCC1C (stereo not given)	none (no result: HDAC3 inh, LANA-H2B inh)
O=C(NNC(=O)c1ccc2[nH]c(=O)c(=O)[nH]c2c1)c1cccc(Br)c1	none
CC(=O)N1CCN(C(=O)CCc2cc(C(C)(C)C)c(O)c(C(C)(C)C)c2)CC1	none
Cc1ccc(NS(=O)(=O)c2cccc(C(=O)N3CCN(C(=O)c4ccco4)CC3)c2)cc1	none
Cc1cc(NC(=O)CSc2nc3cc(Cl)ccc3o2)no1	none
O=[N+]([O-])c1cccc(NC(=S)N2CCc3ccccc32)c1	none
CCN(CC)Cc1nc2c(c(=O)[nH]1)C(CC)(CC)Cc1ccccc1-2	none
C=CCN(C(=O)CSC1=NC(=O)CN1C(C)=O)c1nc(C)c(-c2ccccc2)s1	HDAC3 inh 68
Cc1ccc(C(=O)NCC(=O)NCC(c2cccs2)N(C)C)cc1C (stereo not given)	none
CCN(CC)S(=O)(=O)c1ccc(C)c(NC(=O)COC(=O)[C@@H]2CCCN2C(=O)c2cccs2)c1	LANA-H2B inh 15
CCOC(=O)CCCCC(=O)c1[nH]c(=O)[nH]c1C[n+]1ccc(C)cc1	none
CCOc1ccc2noc3c2c1C(=O)c1ccccc1-3	LANA-H2B inh 44.4
CCOc1ccc(NC(=S)NCCCN2CCN(C3CCCCC3)CC2)cc1	LANA-H2B inh active (no result: APOBEC3A inh, APOBEC3G inh)
Cc1cccc(NC(=O)c2cccc(NC3=NC4CS(=O)(=O)CC4S3)c2)c1 (stereo not given)	none
CC(C)N(Cc1nccn1C)C(=O)CC1C(=O)NCCN1Cc1ccccc1C(F)(F)F (stereo not given)	LANA-H2B inh 13
C=CCSc1nnc(-c2sc(-c3ccccc3)nc2C)n1C	none
COc1ccc(-c2oc3ccc(-c4cc(OC)c(OC)c(OC)c4)cc3c2C#Cc2ccccn2)cc1	none
CN1CCN(c2ccc(NC(=O)c3ccc(-c4ccc(Cl)cc4)o3)cc2)CC1	LANA-H2B inh 66
C=CCC[C@@H](Cc1ccc(F)cc1)C(=O)OC[C@H](Cc1c[nH]c2ccccc12)NC(=O)[C@H](CC=C)CC(=O)NCCO	HDAC3 inh 32.0
Cn1c(=O)c2c(nc(CN3CCN(C(=O)c4ccco4)CC3)n2CC(=O)C(C)(C)C)n(C)c1=O	none
COc1ccc(C(=O)c2ccc3oc(-c4ccc(OC)cc4)c(-c4ccc(O)cc4)c3c2)cc1	none
O=C(CCCN1C(=O)c2cccc3cccc(c23)C1=O)N1CCN(c2ccccc2)CC1	LANA-H2B inh 17
Cc1ccc(S(=O)(=O)N2CCN(C(=O)n3ccnc3)CC2)cc1	LANA-H2B inh 31.0
Cc1cc(C)cc(-c2nnc(SCC(=O)c3c(N)n(C4CC4)c(=O)[nH]c3=O)o2)c1	none (no result: HDAC3 inh, LANA-H2B inh)
Cc1cc(O)c(C(=O)/C=C/c2ccccc2O)c(=O)o1	LANA-H2B inh 158
C=CC[C@H](CC(=O)N(CCO)Cc1ccccc1)C(=O)NC[C@H](OC(=O)[C@@H](CC=C)CC(=O)OC(C)(C)C)c1ccccc1	HDAC3 inh 31.2
CC[C@]12c3[nH]c4ccc(Cl)cc4c3CCN1C(=O)[C@@H](CC(=O)NCCC1=CCCCC1)C[C@@H]2C(=O)N1CCN(C(=O)C2CC2)CC1	none (no result: HDAC3 inh, LANA-H2B inh)
CN1C(=O)C(O)(CC(=O)c2ccccc2O)c2cc(Br)ccc21 (stereo not given)	LANA-H2B inh 47
CCc1ccc2oc(=O)cc(CN3CCC(C)CC3)c2c1	LANA-H2B inh 21
CCOc1ccccc1C(=O)NCC(=O)OCC(=O)N1CCCC1	none
CCNc1ccc(Br)cc(C(=O)/C=C/c2ccc(Cl)cc2)c1=O	none
Cc1ccc(S(=O)(=O)N2[C@@H](c3ccc(Cl)cc3)C(C(=O)O)=C[C@H]2C(C)(C)C)cc1	LANA-H2B inh active
O=C(Nc1ccc([N+](=O)[O-])cc1)C1C(c2ccccc2)=C1c1ccccc1	LANA-H2B inh 17.7
Cc1ccc2c(c1)c1c(n2CC(O)Cn2c(C)nc3ccccc32)C(=O)CCC1 (stereo not given)	none
CC(C)(C)N(Cc1ccccc1)C(=O)CN1C(=O)c2ccccc2C1=O	none
C=CCC[C@@H](Cc1ccc(F)cc1)C(=O)OC[C@@H](Cc1c[nH]c2ccccc12)NC(=O)[C@H](CC=C)CC(=O)N(CCO)Cc1ccccc1	HDAC3 inh 50.6
O=C(CN1CCN(c2cccc(Cl)c2)CC1)NC1CCCc2ccccc21 (stereo not given)	LANA-H2B inh 20.0
